Data from PubChem BioAssay (NCATS).
Results filed as inconclusive are left out. Active and inactive are the calls of the source. The call rests on the fitted dose curve; in most records, active means well fitted activation curve with a large enough effect in the main read-out, with a control signal flat (not every such curve was filed as active); inconclusive means small, poorly fitted or top-dose-only effect, or effect the other way, or a change in a side signal; inactive means flat fitted curve, though single readings scatter. Residues, ends and D or L forms follow the SMILES beside them.

biological target: 3',5'-cyclic-AMP phosphodiesterase 4B (Homo sapiens) (UniProt Q07343); assay: qHTS Assay for Inhibitors of PDE-IV (AID 607); settings: HEK293 ACTOne CNG channel cells, membrane potential fluorescence; series mostly up to 22.9 µM; activation (PDE inhibition): at the top concentration; further: % of control where 0% means no effect
How it was run: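 ACTOne HEK293 cells carry a modified cAMP-gated CNG channel and express endogenous PDE4; plated 1000 cells/well, compounds up to 22.9 uM final. Membrane-potential dye fluorescence (ex 535/em 590) was read; parental cells received 10 uM forskolin + 100 uM RO 20-1724.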

3',5'-cyclic-AMP phosphodiesterase 4B (Homo sapiens), sequence (Q07343 whole entry, looked up): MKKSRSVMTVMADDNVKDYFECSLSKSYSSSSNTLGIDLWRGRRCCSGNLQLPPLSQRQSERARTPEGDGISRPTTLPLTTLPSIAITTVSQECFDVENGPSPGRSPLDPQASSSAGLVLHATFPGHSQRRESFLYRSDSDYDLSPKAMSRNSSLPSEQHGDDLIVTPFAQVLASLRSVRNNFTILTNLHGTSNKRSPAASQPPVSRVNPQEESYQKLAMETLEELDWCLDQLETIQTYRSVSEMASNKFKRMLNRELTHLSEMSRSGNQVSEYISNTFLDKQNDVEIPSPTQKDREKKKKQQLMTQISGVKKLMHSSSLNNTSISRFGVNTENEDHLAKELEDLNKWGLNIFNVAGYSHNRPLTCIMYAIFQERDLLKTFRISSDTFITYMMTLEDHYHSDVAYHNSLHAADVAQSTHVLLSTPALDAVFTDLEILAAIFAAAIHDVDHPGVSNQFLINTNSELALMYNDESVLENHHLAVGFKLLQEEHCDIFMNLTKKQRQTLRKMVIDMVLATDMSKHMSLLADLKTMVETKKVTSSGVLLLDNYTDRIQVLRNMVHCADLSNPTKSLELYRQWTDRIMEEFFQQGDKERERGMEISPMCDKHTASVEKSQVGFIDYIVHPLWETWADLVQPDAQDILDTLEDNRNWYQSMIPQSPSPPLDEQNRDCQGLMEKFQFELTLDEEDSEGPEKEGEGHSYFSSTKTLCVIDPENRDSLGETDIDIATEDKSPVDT

Activation (PDE inhibition), inactive:
O=C(O)c1cc(-c2ccc3cc4c(cc3c2)OCO4)nc2ccccc12 -0.436%
c1cc(NNc2cccc(-c3nn[nH]n3)c2)cc(-c2nn[nH]n2)c1 -13.1%
O=C(O)c1ccc(OCc2ccccc2)c(Cl)c1 9.85%
Oc1ccc(Cl)cc1C=Nc1cnc2ccccc2c1 -7.86%
N[C@H]1[C@@H](C(=O)O)[C@H]2C=C[C@H]1C2 2.49%
Cc1ccc(S(=O)(=O)Oc2cc(N)c3c(n2)CCC3)cc1 2.81%
CN(C)CCCNc1ncnc2nc[nH]c12 -2.12%
CCc1c(O)c2c(c(O)c1C(C)=O)C(=O)c1c(cc(O)c(C(=O)O)c1C(=O)O)C2=O -0.886%
CC1(C)[C@@H]2CC[C@]1(C)[C@@H](OC(=O)/C=C\c1ccccc1)C2 5.59%
CCCCN(c1ccccc1)c1ncnc2c1cnn2C -1.66%
C[C@H](Br)C(=O)c1ccc2cc(Br)c3ccccc3c2c1 3.05%
NCC(=O)NC1(C(=O)O)CCCC1 (HELM PEPTIDE1{G.[O=C(O)C1(N[*:1])CCCC1]}$$$$V2.0) -4.98%
COc1ccc([C@H](O)c2ccccn2)cc1 6.73%
Cn1c(=O)c2c(ncn2CN2CCN(Cn3cnc4c3c(=O)n(C)c(=O)n4C)CC2)n(C)c1=O -2.8%
CSc1ncnc2c1ncn2[C@@H]1O[C@@H](CO)[C@H](O)O[C@@H]1O -0.419%
CC(C)[C@@H](C)/C=C\[C@@H](C)[C@@H]1CC[C@H]2C3=CC=C4C[C@@H](O)CC[C@]4(C)[C@H]3CC[C@]21C 3.28%
Nc1nc(N)c2[nH]cnc2n1 (tested in a mixture with another compound) -2.35%
